About 370 (0.31%) of roughly 120,000 compounds were called active. A call without a number means that no potency is given here. Inconclusive results (about 4%) are left out. Only a selection was taken, and actives are over-represented in it overall. A number with no mark means an inactive call. Calls follow the shape of the full dose curve.
Assay: Primary qHTS Assay for Foot and Mouth Disease Virus Antivirals against NCGC Sytravon and CBC Compound Libraries: Renilla Luciferase Signal; also: nearly all actives have a fitted effect of over 55% in size
Settings: FMDV replicon cells; series mostly up to 57.5 µM
Potency is read from the fitted curve at half-maximal effect.

Compound | Potency | activity change, negative = inhibition
CC(=O)Nc1ccc(NC(=O)COC(=O)c2oc3ccccc3c2C)cc1 | inactive | 
CN(C(N)=NC(=O)/C=C/c1ccccc1)C(C#Cc1ccccc1)Cc1ccccc1 (stereo not given) | inactive | 
FC(F)(F)c1ccccc1C(c1ccccc1)N1CCCNCC1 (stereo not given) | inactive | 
C#CCN([C@H](C(=O)OC)C(C)CC)S(=O)(=O)c1ccccc1Br (stereo not given in full) | inactive | 
O=C(O)c1ccc2c(c1)N(Cc1ccc(F)cc1)C(=O)c1ccccc1S2=O (stereo not given) | 8.91 µM (active) | 
CC(NCc1cccs1)C12CC3CC(CC(C3)C1)C2 (stereo not given) | inactive | 
CC(=O)Oc1ccc2c(C)c(-c3ccccc3)c(=O)oc2c1 | inactive | 
COc1ccc(NC(=O)c2cccc(-n3cccc3)c2)c(OC)c1 | inactive | 
CNC/C=C/COc1ccc(C)c(C)c1 | inactive | 
Cc1ccc(CCC(=O)Nc2ccc(C)c(C)c2)s1 | inactive | 
N#Cc1cn(C2CC2)c(=O)n(Cc2coc(-c3cccc(Cl)c3)n2)c1=O | inactive | 
Cc1ccc(NS(=O)(=O)c2c(C)[nH]c(C)c2C(=O)N2CCCCC2)c(C)c1 | inactive | 
CC1CC1C(=O)Nc1ccc2c(c1)CCC2 (stereo not given) | inactive | 
CCc1cc(C(=O)N2CCN(c3ccccc3OC)CC2)no1 | inactive | 
COc1ccc(Br)cc1COc1ccc(C#N)cc1 | inactive | 
Cc1ccc(-c2csc3c2NC(=O)CC3c2ccc(C)cc2)cc1 (stereo not given) | inactive | 
Cc1ccc(CNC(=O)c2scnc2C)cn1 | inactive | 
NCCOc1ccc(C(F)(F)F)cc1 | inactive | 
O=C(Nc1ccccc1)C1=C(Nc2ccc(F)cc2F)c2ccccc2S1(=O)=O | inactive | 
CCOc1cccc2c(C)nc(Nc3nc(CSc4ccc(C)cc4)cc(=O)[nH]3)nc12 | inactive | 
O=C(NC(Cc1cccc(F)c1)c1cccc(F)c1)C1CCOCC1 (stereo not given) | inactive | 
Cc1ccc2c(Cn3nnc(-c4ccc(F)cc4)n3)cc(=O)oc2c1 | inactive | 

Compound | Potency | activity change, negative = inhibition
Cc1nn(Cc2ccc(F)cc2)c(C)c1NC(=O)c1cc(CC(C)C)on1 | 25.1 µM (active) | 
Cc1ccccc1Cn1nc(C)c(NC(=O)c2cc(-c3ccc(F)cc3)on2)c1C | inactive | 
Cc1cccc(NC(=O)c2cccc3ncccc23)c1 | inactive | 
COc1ccc(S(=O)(=O)N2CCC(C(=O)NCc3cccnc3)CC2)cc1 | inactive | 
Fc1cc(CSc2nncn2C2CC2)c2ncccc2c1 | inactive | 
COc1ccc2cc(CNC(=O)c3nccnc3N)ccc2c1 | 22.4 µM (active) | 
Cc1cc2nc(/N=C(\N)NC(=O)Cc3ccccc3)nc(C)c2cc1C | inactive | 
O=S1(=O)c2ccc(N3CCN(Cc4ccccc4F)CC3)cc2Oc2ccccc2CN1Cc1cn(Cc2ccc(Cl)cc2)nn1 | inactive | 
CC(C)(C)C(=O)NCCCC(=O)NCCc1ccccc1 | inactive | 
COc1ccc(-c2c(C)oc3cc(OC)ccc3c2=O)cc1 | inactive | 
CCC(C)NCCC(c1ccccc1)c1ccc(C)c(C)c1O (stereo not given) | inactive | 
CCOc1ccc(NC(C)=O)cc1S(=O)(=O)Nc1ccccc1-c1nnc2n1CCCCC2 | inactive | 
O=C(COc1ncnc2ccccc12)Nc1ccccc1Cl | inactive | 
CN(C)C(CNC(=O)Cc1n[nH]c(=O)c2ccccc12)Cc1ccccc1 (stereo not given) | inactive | 
Cc1c(-c2nsc(NC(=O)c3cccc(Cl)c3)n2)nnn1-c1ccccc1C(F)(F)F | 12.6 µM (active) | 
CCCCNC(=O)c1cccc(N)c1 | inactive | 
COc1c(C)cccc1C(=O)Nc1cccc2ncccc12 | inactive | 
CCOc1ccccc1NC(=O)N1CCC2(CC1)c1cccn1-c1ccc(C)cc1N2CC | inactive | 
O=C(Cc1ccccc1Cl)N1CCN(c2ncnc3nc[nH]c23)CC1 | inactive | 
COc1ccc(CNC(=O)NCc2noc3ccc(C)cc23)cc1 | inactive | 
COc1ccc(Nc2nc(-c3ccc(NC(C)=O)cc3)cs2)cc1 | inactive | 
O=C(OCc1cccnc1)c1nn(Cc2ccccc2)c(=O)c2ccccc12 | inactive | 

Compound | Potency | activity change, negative = inhibition
Cc1cccc2nc(-c3ccc(N4CCOCC4)cc3)c(Nc3ccc4c(c3)OCCO4)n12 | inactive | 
CCN1C(=O)c2ccccc2S(=O)c2ccc(C(=O)NCc3ccc(F)cc3)cc21 (stereo not given) | inactive | 
CC(C)Oc1ccc(C(O)(CC[N+](C)(C)C)C2CCCCC2)cc1 (stereo not given) | inactive | 
COc1ccc(OC)c(C(O)c2nc3ccccc3n2C)c1 (stereo not given) | inactive | 
CCOCCCNc1oc(-c2ccc(S(=O)(=O)N(C)C)cc2)nc1C#N | inactive | 
C=C(C)CN1CCN(c2oc(C3CC3)nc2C#N)CC1 | inactive | 
O=C(CSc1ccc2c(c1)OCCCO2)NC(c1ccccc1)c1cccs1 (stereo not given) | inactive | 
C=C(C)CN1CCN(CCO)CC1 | inactive | 
Cc1ccc(C)c(N2CCN(C(=O)C3CCC(CNS(=O)(=O)c4cccs4)CC3)CC2)c1 (stereo not given) | 31.6 µM (active) | 
COC(=O)c1[nH]c2ccc(F)cc2c1NC(=O)CCN1CCC(C)CC1 | inactive | 
Fc1ccc(Oc2ccc(CNc3ncccn3)cn2)cc1 | inactive | 
Cc1ccccc1Nc1nc(-c2ccc([N+](=O)[O-])cc2)nc2ccccc12 | inactive | 
Cn1c(=O)c2c(ncn2CC(=O)NCCc2cccc(F)c2)n(C)c1=O | inactive | 
CC(CC(=O)Nc1ccc(O)cc1)(C(=O)O)c1ccccc1 (stereo not given) | inactive | 
CCCCn1c(=O)[nH]c(=O)c2c1nc(CSc1n[nH]c(C)n1)n2CC | inactive | 
COc1cc(C(=O)Oc2c(C)cccc2C)cc(Cl)c1OC(C)C |  | -5.15% [at 1.06 µM]
COCCCn1c(C)cc(C(=O)CSc2ncnc3ccccc23)c1C | 1.41 µM (active) | 
COc1ccc(C)cc1NC(=O)c1ccc2c(c1)NC(=O)CS2 | inactive | 
O=C(NCCc1ccc(F)cc1)c1[nH]c2ccccc2c1Cl | inactive | 
CCc1nnsc1C(=O)NC(C)c1cccc(OC(C)C)c1 (stereo not given) | inactive | 
CC(Oc1ccc(C#N)cc1)C(=O)NC(C1CC1)C1CC1 (stereo not given) | inactive | 
COc1ccc(OC)c(CNC(=O)c2scnc2C)c1 | inactive | 

Compound | Potency | activity change, negative = inhibition
COc1ccc(-c2c(C)c3ccc(OS(C)(=O)=O)cc3oc2=O)cc1 | 15.8 µM (active) | 
CCc1ccc(/C=C(\C#N)C(=O)NC2CC2)s1 | inactive | 
CC(C)Sc1c(C(C)C)cnc2c1c(=O)n(C)c(=O)n2C | inactive | 
Cc1ccc(CC(=O)N(C)CC(=O)N(CC(C)C)c2c(N)n(CC(C)C)c(=O)[nH]c2=O)cc1C | inactive | 
CCOc1ccc(NC(=O)CCc2ncc(-c3ccccc3F)o2)cc1 | inactive | 
CN(Cc1ccc2c(c1)OCCO2)CC(O)COc1ccccc1C(C)(C)C (stereo not given) | inactive | 
CCOC(=O)c1ccc(Oc2coc3cc(OC)ccc3c2=O)cc1 | inactive | 
O=C1c2ccccc2NC(c2cnc3ccccc3n2)N1c1ccc(F)cc1 (stereo not given) | inactive | 
O=C(CC(=O)c1ccc(F)cc1)c1ccc(F)cc1 | inactive | 
O=C(NCC1CC1)c1cc(-c2ccncc2)nc2ccccc12 | inactive | 
O=C(NCCOc1ccccc1F)c1n[nH]c(=O)c2ccccc12 | inactive | 
Cc1ccc(S(C)(=O)=O)cc1NCc1ccccc1F | inactive | 
Cc1cccc(OCCn2cc(S(=O)(=O)N3CCCC3)ccc2=O)c1 | inactive | 
COCCn1c(SCc2cc(C)ccc2OC)nnc1-c1ccccc1 | inactive | 
Cn1nc(CC(=O)Nc2cccc(Cl)c2)c2ccccc2c1=O | 7.94 µM (active) | 
c1ccc(N2CCN(c3nc(N4CCCCC4)nc4nccnc34)CC2)cc1 | inactive | 
Cc1noc(C)c1S(=O)(=O)N(C)CC(=O)Nc1ccc(C(C)(C)C)cc1 | inactive | 
COc1ccc(-c2c(C)c3ccc(O)c(C)c3oc2=O)cc1 | inactive | 
O=C(COc1ccccc1)NCc1ccc2c(c1)CCN2C(=O)c1ccc(F)cc1 | inactive | 
O=C(CN1CCCC(C(F)(F)F)C1)Nc1cccc2ncccc12 (stereo not given) | inactive | 
CC(CCN1CCC(C(O)(c2ccccc2)c2ccccc2)CC1)Oc1ccc([N+](=O)[O-])cc1Cl (stereo not given) | inactive | 
O=C(OC1CCCCC1=O)c1ccc(Cl)c(Cl)c1 (stereo not given) | inactive | 

Compound | Potency | activity change, negative = inhibition
COc1ccc(C(=O)/C(=C/c2ccncc2)c2nc3ccccc3o2)cc1OC | 15.8 µM (active) | 
Cc1c(C)[n+](=O)c2cc(F)c(F)cc2n1[O-] | inactive | 
CC(Sc1ccc2c(c1)OCCCO2)C(=O)O (stereo not given) | inactive | 
COc1ccc(/C=C/c2ccc3cccc(O)c3n2)cc1OC | inactive | 
COc1ccc(C2CC(=O)Nc3c2c(=O)nc2c(C)cccn32)cc1OC (stereo not given) | inactive | 
Cc1sc2nc(CN3CCOCC3)nc(N(C)CC(=O)Nc3ccc(F)cc3)c2c1C | inactive | 
CCN(C(=O)Cn1c(CN2CCOCC2)nc2ccccc21)c1ccccc1 | inactive | 
CCc1cccc(NC(=O)c2ccc3c(c2)NC(=O)CS3)c1 | inactive | 
COCCNC(=O)COc1cc(O)c2c(=O)cc(-c3ccccc3)oc2c1 | inactive | 
Cc1cnc(NC(=O)CNC(=O)c2ccoc2)s1 | inactive | 
COc1ccc(Nc2nc3ccccc3nc2NS(=O)(=O)c2ccc(OC)cc2)cc1 | inactive | 
CCCOc1ccc(NC(=O)COc2cccc(C)c2C)c2cccnc12 | inactive | 
Cc1cccc(NC(=O)CN2CCCN(c3ncc(C(F)(F)F)cc3Cl)CC2)c1 | inactive | 
Cc1ccc(NCc2cc3ccc(C)cc3[nH]c2=O)c(C)c1 | inactive | 
CCOC(=O)c1ccccc1NC(=O)COC(=O)c1ccc2c(c1)NC(=O)C(C)S2 (stereo not given) | inactive | 
CCOc1ccccc1OCC(=O)Nc1cccc2ncccc12 | 8.91 µM (active) | 
CC(C)NC(=O)CN1CCCN(C(=O)c2cc3ccccc3n2C)CC1 | inactive | 
Cc1ccc(N/N=C/C=C/c2ccccc2)cc1Cl | inactive | 
Cc1ccccc1NS(=O)(=O)c1ccc(C(=O)N(C)CC(=O)Nc2cccc3ccccc23)cc1 | inactive | 
CCC(C)NC(=O)CSc1ncc(-c2cccc(Br)c2)o1 (stereo not given) | inactive | 
O=C(Cc1ccc(F)cc1)Nc1c(NC2CCCCC2)c2ccccc2oc1=O | inactive | 
Cc1ccc(CC(=O)NCc2ccc(COC(C)C)cc2)cc1 | inactive | 

Source: PubChem BioAssay AID1745857 (National Center for Advancing Translational Sciences (NCATS), 2022)
